The test system of experiment [1] is Wnt5a (protein binding on small-molecule microarray). Nature of the experiment: Wnt5a binders on small-molecule microarray, primary screen, biophysical, 635/667 nm fluorescence (AID 1142).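 Note: fluorescence read at 667 nm with signal to noise per printed feature.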 The following applies: 635 nm fluorescence, higher = more signal.
Experiment [2] is described as follows: cell viability in Huh7 cells, primary screen, cytotoxicity control for HCV replication inhibitor project, CellTiter-Glo luminescence, basal, 48 h (AID 1143).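 Note: Huh7 hepatoma cells carrying a hepatitis C replication reporter with no stimulus; test concentration not given here.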 The following applies: Huh7 HCV replicon, higher = more signal, called active from +8 up or from −8 down.
The nature of experiment [3]: P. aeruginosa biofilm formation inhibitors, primary screen, PAO1 strain, BacTiter-Glo luminescence, LB-PBS (AID 1144). The following applies: 12 h, higher = more signal.
A short description of experiment [4]: CREB reporter modulators without forskolin, primary screen, cell-based, PC12, CRE-LacZ reporter, unstimulated (AID 1145). The following applies: no forskolin, luminescence, 4.5 h, higher = more signal, called active from +8 up or from −8 down.
Experiment [5] is described as follows: CREB reporter modulators under forskolin, primary screen, cell-based, PC12, CRE-LacZ reporter, forskolin-stimulated (AID 1146).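 Note: PC12 cells with 6xCRE LacZ reporter stimulated by forskolin 10 µM; beta-galactosidase reporter signal reflecting CREB driven transcription.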 The following applies: luminescence, 4.5 h, higher = more signal, called active from +8 up or from −8 down.
In experiment [6] the target is Streptavidin (Streptomyces avidinii) (UniProt P22629). Nature of the experiment: streptavidin binders on small-molecule microarray, primary screen, artefact control for SMM compound annotation, biophysical, 635/667 nm fluorescence (AID 1147).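 Note: signal reflects streptavidin binding to arrayed compounds as a control protein.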 The following applies: streptavidin binding, higher = more signal.
Sequence of Streptavidin (Streptomyces avidinii) (P22629 whole entry, looked up): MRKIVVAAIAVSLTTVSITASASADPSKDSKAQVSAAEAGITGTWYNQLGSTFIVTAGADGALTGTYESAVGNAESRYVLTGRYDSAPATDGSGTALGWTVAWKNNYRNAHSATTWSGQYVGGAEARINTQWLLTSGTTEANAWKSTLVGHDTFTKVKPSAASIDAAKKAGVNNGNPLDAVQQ
Experiment [7] can be described thus: small-molecule binders of probe aInhba, primary screen, biochemical, small-molecule microarray, 635/667 nm fluorescence (AID 1148).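 Note: score merges 667nm spot fluorescence with signal-to-noise for antibody binding to printed compounds.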 The following applies: higher = more signal.
Experiment [8] concerns the target Torsin-1A (Homo sapiens) (UniProt O14656). Nature of the experiment: torsin A binders from cell lysate, primary screen, small-molecule microarray, wild-type, 635/667 nm (AID 1149). The following applies: COS7 hTOR1A-WT lysate, 635 nm fluorescence, higher = more signal.
Experiment [9] shares this target. Nature of the experiment: small-molecule binders of mutant TOR1A in lysate, primary screen, cell lysate, small-molecule microarray, COS7 lysate, 635/667 nm fluorescence (AID 1150).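 Note: score pools 667 nm emission and signal to noise measuring lysate protein binding.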 The following applies: COS7 hTOR1A mutant lysate, 635 nm fluorescence, higher = more signal.
For experiment [10], the system named is Sonic hedgehog protein (Shh). Kind of experiment: small-molecule binders of Shh protein, primary screen, biochemical, small-molecule microarray, 635/667 nm fluorescence (AID 1151).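 Note: Shh protein binding to compounds spotted on small-molecule microarray slides; score combines spot fluorescence intensity with signal-to-noise across triplicate slides.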 The following applies: small-molecule microarray binding, 635 nm fluorescence; higher = more signal.
The nature of experiment [11]: E. coli DRC41 culture turbidity changes, primary screen, E. coli filamentation inducer project, strain DRC41, OD650, 48 h (AID 1152).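 Note: E. coli MC1000 strain DRC41 lacking acrAB efflux pump and sulA.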 The following applies: E. coli DRC41 (acrAB sulA), higher = more signal, called active from +8 up or from −8 down.
Experiment [12] in a line: small-molecule binders of probe aLefty1, primary screen, biochemical, small-molecule microarray, 635/667 nm fluorescence (AID 1153).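 Note: score merges spot fluorescence with signal-to-noise ratio from the scanned slide images.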 The following applies: higher = more signal.
A short description of experiment [13]: PSAC antagonists in infected red cells, primary screen, cell-based, P. falciparum Indochina, OD700, 1 h (AID 1154). The following applies: P. falciparum Indochina infected RBC osmotic lysis, higher = more signal, called active from +8 up or from −8 down.
The nature of experiment [14]: PSAC antagonists in infected red cells, primary screen, cell-based, P. falciparum Indochina, OD700, 2 h (AID 1155).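 Note: lysis reports solute entry through the parasite surface anion channel PSAC; channel blockers reduce lysis of infected cells.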 The following applies: P. falciparum Indochina infected erythrocytes, osmotic lysis OD700; higher = more signal, called active from +8 up or from −8 down.
Experiment [15] is described as follows: osmotic lysis modulators in infected erythrocytes, primary screen, PSAC antagonist project, cell-based, P. falciparum Indochina, OD700, 3 h (AID 1156). The following applies: higher = more signal, called active from +8 up or from −8 down.
A short description of experiment [16]: PSAC antagonists in infected red cells, primary screen, cell-based, P. falciparum Indochina, OD700, 18 h (AID 1157). The following applies: P. falciparum Indochina infected erythrocytes, osmotic lysis OD700, 18 h; higher = more signal, called active from +8 up or from −8 down.
Experiment [17] in a line: modulators of S6 phosphorylation in cells, primary screen, cell-based, A549, cytoblot, luminescence, serum-stimulated (AID 1158).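 Note: serum-stimulated A549 lung adenocarcinoma cells; signal is phosphorylated S6 detected by cytoblot immunostaining with HRP secondary.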 The following applies: A549 phospho-S6 cytoblot, 5 h, higher = more signal.
The target of experiment [18] is NADPH oxidase 2 (Homo sapiens) (UniProt P04839). Kind of experiment: NOX2-dependent H2O2 signal modulators, primary screen, NOX inhibitor project, cell-based, HEK293-NOX2, PMA-stimulated, Amplex Red fluorescence (AID 1159). Note: test concentration not given here. The following applies: 45 min, higher = more signal, called active from +8 up or from −8 down.
Sequence of NADPH oxidase 2 (Homo sapiens) (P04839 whole entry, looked up): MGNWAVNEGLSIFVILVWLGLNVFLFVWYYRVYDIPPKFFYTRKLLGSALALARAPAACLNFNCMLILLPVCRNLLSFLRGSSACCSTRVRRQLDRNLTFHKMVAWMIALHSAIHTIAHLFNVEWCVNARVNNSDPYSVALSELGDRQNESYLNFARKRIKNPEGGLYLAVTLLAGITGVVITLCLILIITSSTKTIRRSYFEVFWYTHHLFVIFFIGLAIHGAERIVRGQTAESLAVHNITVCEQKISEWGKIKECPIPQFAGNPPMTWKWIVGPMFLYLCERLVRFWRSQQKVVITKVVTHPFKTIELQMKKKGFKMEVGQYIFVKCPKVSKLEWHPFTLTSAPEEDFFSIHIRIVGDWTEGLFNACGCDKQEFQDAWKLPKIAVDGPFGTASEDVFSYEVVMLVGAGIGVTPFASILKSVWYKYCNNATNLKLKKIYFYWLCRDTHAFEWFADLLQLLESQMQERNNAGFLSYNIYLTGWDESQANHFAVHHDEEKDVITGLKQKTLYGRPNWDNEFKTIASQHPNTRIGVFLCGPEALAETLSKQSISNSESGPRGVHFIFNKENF
Experiment [19] has as its target NADPH oxidase 4 (Homo sapiens) (UniProt Q9NPH5). Nature of the experiment: NOX4-dependent H2O2 signal modulators, primary screen, NOX inhibitor project, cell-based, HEK293-NOX4, tetracycline-induced, Amplex Red fluorescence (AID 1160). The following applies: 45 min, higher = more signal, called active from +8 up or from −8 down.
The target in experiment [20] is NADPH oxidase 5 (Homo sapiens) (UniProt Q96PH1). Kind of experiment: NOX5-dependent H2O2 signal modulators, primary screen, NOX inhibitor project, cell-based, HEK293-NOX5, Amplex Red fluorescence (AID 1161). The following applies: HEK293-NOX5, ionomycin, 45 min, higher = more signal.
Sequence of NADPH oxidase 5 (Homo sapiens) (Q96PH1 whole entry, looked up): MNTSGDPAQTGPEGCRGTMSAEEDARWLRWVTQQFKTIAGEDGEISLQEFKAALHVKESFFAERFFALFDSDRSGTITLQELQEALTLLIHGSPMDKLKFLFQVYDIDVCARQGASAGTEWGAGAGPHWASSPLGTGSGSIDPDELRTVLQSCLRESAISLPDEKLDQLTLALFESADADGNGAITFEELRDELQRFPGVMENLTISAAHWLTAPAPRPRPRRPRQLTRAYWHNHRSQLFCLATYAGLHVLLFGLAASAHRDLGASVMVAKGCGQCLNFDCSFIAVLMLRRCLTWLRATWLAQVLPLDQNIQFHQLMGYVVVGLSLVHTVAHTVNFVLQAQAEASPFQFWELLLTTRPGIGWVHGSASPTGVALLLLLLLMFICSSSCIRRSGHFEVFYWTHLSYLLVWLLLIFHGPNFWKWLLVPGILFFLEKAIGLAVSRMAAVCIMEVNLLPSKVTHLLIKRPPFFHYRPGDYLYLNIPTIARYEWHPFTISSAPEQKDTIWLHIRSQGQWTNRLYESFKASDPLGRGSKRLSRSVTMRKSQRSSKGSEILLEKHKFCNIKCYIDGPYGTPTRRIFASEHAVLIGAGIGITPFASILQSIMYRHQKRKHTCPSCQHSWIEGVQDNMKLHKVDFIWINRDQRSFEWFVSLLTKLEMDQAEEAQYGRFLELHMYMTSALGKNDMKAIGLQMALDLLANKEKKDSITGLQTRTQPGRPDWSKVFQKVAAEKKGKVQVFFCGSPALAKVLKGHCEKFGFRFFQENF

Active and inactive are the calls of the source. Unless noted, the rule behind the calls is not given here.

Among the data in PubChem BioAssay are composite z-score and z-score values, retold here.

Sequence of NADPH oxidase 4 (Homo sapiens) (Q9NPH5 whole entry, looked up): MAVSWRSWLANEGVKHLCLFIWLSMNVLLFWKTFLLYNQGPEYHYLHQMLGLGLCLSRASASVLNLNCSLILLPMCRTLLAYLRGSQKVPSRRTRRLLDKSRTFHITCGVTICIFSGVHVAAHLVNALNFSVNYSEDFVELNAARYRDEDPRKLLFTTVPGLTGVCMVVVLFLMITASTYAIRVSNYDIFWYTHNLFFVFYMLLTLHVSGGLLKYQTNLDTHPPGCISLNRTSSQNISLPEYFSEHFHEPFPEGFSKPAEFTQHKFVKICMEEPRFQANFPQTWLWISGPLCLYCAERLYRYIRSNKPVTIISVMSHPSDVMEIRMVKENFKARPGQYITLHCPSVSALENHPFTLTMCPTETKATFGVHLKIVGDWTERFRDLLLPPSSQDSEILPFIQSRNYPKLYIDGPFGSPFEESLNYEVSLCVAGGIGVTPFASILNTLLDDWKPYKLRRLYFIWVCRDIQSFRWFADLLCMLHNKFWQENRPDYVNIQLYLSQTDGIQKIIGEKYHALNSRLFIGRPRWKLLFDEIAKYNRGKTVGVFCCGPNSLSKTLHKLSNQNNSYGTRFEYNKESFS
Sequence of Torsin-1A (Homo sapiens) (O14656 whole entry, looked up): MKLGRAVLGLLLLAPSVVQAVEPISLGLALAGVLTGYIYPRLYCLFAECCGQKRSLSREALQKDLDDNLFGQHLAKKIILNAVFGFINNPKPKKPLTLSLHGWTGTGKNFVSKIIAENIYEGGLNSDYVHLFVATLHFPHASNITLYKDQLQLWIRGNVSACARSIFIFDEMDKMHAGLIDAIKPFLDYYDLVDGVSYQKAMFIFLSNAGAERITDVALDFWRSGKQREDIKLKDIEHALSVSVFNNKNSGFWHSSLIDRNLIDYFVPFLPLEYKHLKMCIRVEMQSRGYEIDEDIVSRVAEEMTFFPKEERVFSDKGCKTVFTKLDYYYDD

Take `O=C1C2C=CC(C(O)c3cc(C(F)(F)F)cc(C(F)(F)F)c3)N(Nc3ccccc3F)C2C(=O)N1c1ccccc1` (stereo not given): the composite z-score in experiment [1] was 0.17; in experiment [6], 0.714; in [7], 0.385; in experiment [8], -0.0067; in experiment [9] it was 0.379; in experiment [10], -0.685. The composite z-score in experiment [12] was 1.01. The z-score was -3.68 (inactive) in experiment [2]; -0.476 (inactive) in [3]; 0.626 (inactive) in experiment [4]; -0.0442 (inactive) in [5]; -2.27 (inactive) in [11]; 4.38 (inactive) in [13]. Further, the z-score in [14] is 1.93 (inactive); in experiment [15] it was -3.51 (inactive); in experiment [16], 2.35 (inactive); in experiment [17], -0.746; in [18] it was -0.648 (inactive); in [19], -4.37 (inactive). In [20], this compound had a z-score of -1.58.
As for `C[C@]1(C(=O)NCC(F)(F)F)c2ccccc2C(=O)N(Cc2ccccc2)[C@H]1c1ccc(CO)cc1`, the composite z-score in experiment [1] is -0.398; in experiment [6], -0.726; in experiment [7], -0.0719; in experiment [8], -0.938; in experiment [9], 0.808; in experiment [10], -1.32. This compound also came in with a composite z-score in experiment [12] of 0.382. Moreover, the z-score in experiment [2] was -1.48 (inactive); in [3] it was -0.0817 (inactive); in experiment [4], -0.179 (inactive); in [5], 0.112 (inactive); in experiment [11], 0.588 (inactive); in experiment [13] it was 2.28 (inactive). In addition, the z-score was 0.0336 (inactive) in experiment [14]; -0.201 (inactive) in experiment [15]; -0.162 (inactive) in experiment [16]; -0.617 in experiment [17]; -0.0434 (inactive) in [18]; 0.431 (inactive) in [19]. Further, the z-score in experiment [20] came to 0.17.
Consider `CC(C)=CCCC(C)=CC(O)C1C=CC2C(=O)N(c3ccccc3)C(=O)C2N1Nc1ccccc1F` (stereo not given), for which the composite z-score in [1] was 0.151; in experiment [6] it was 1.17; in experiment [7], 0.0047; in experiment [8] it was -0.216; in experiment [9] it was -0.0306; in experiment [10], 0.396. In experiment [12], this compound displayed a composite z-score of -0.233. For the same compound, the z-score in experiment [2] is -2.83 (inactive); in experiment [3] it was -1.45 (inactive); in [4] it was -0.0228 (inactive); in experiment [5], 0.358 (inactive); in [11], 0.404 (inactive); in experiment [13] it was 1.7 (inactive). Also, the z-score was -0.389 (inactive) in [14]; -0.391 (inactive) in experiment [15]; -0.789 (inactive) in [16]; -0.162 in experiment [17]; -0.199 (inactive) in [18]; -0.284 (inactive) in [19]. In addition, the z-score in experiment [20] was found to be 0.83.
For the compound `[N-]=[N+]=NCc1ccccc1[C@@H]1OC(c2ccc(OCCCO)cc2)=N[C@]1(Cc1ccccc1N=[N+]=[N-])C(=O)N1CCCCC1`, the composite z-score in experiment [1] is 0.0032; in experiment [6], 1.58; in [7] it was 0.329; in experiment [8] it was 0.133; in [9], 1.31; in experiment [10] it was 0.0257. For the same compound, in experiment [12], the composite z-score was found to be 0.358. Further, the z-score in [2] was -1.91 (inactive); in [3], -0.166 (inactive); in experiment [4], -0.753 (inactive); in experiment [5], -0.189 (inactive); in experiment [11] it was 0.155 (inactive); in experiment [13], 16.3 (active). The z-score was 2.78 (inactive) in experiment [14]; 1.15 (inactive) in experiment [15]; 0.86 (inactive) in experiment [16]; 0.0177 in [17]; -1.45 (inactive) in experiment [18]; 0.924 (inactive) in [19]. The compound also gave a z-score in [20] of 1.17.
